Compound activity (PubChem BioAssay)
IL-1B inflam inh = inhibitors of inflammasome signaling (IL-1 beta secretion) | THP-1 LPS/ATP IL-1B secretion, AlphaLISA, 16 h; stronger effect = lower value | activity change, % at 57.5 µM | hit rate 4.7% among 360,000; in the data active = activity change below about -50%; inconclusive = mostly about -30% to -49%; note: % is set by controls: 0 for no effect and ±100 for the full control effect
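Secreted IL-1B measured by AlphaLISA bead assay after 16 h compound exposure of THP-1 cells; compounds (final up to 57.5 uM) added 1 h before LPS (250 ng/mL) and ATP (1.25 mM) stimulation; lower signal means less secretion.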
S-ASM inh = blocks human secretory acid sphingomyelinase; placental ASM, HMU-PC fluorogenic substrate, 60 min; Potency, µM (doses to about 57.5 µM), without a hit: at the top dose activity change, negative = inhibition, most hits filed as inhibitors; hit rate 0.006% among 340,000; AID 504937; note: potency is the fitted concentration of half-maximal effect
Target sequence (P17405 47-631 limits assumed): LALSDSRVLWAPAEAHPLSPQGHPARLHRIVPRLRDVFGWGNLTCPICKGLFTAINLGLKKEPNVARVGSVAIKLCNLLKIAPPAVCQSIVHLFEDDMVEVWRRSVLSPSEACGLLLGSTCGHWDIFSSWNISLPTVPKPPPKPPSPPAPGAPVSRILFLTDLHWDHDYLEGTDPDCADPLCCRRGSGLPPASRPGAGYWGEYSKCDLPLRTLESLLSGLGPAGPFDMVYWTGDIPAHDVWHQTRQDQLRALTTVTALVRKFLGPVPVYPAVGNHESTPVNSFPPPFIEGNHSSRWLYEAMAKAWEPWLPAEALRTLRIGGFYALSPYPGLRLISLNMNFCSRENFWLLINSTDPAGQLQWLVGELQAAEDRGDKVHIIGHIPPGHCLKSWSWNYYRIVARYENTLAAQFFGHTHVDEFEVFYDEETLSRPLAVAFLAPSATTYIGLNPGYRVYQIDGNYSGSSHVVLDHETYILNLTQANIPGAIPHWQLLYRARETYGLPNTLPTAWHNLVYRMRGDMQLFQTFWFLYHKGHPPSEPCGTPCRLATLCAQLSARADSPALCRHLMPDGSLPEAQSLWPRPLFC
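Human placenta-derived ASM enzyme was preincubated with compound for 10 minutes at room temperature, then given fluorogenic substrate HMU-PC0 (9 uM final) for 60 minutes at 37 °C; a pH 10 stop preceded fluorescence reading at Ex 386/Em 447 nm.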
HepG2 tox = HepG2 cytotoxicity, counter-screen for TGF-b inhibitors; hit rate 0.76% among 410,000; Potency, µM (doses to about 46.1 µM), without a hit: top-dose activity change, negative = cytotoxicity, hits mostly cytotoxic; HepG2 CAGA-GFP viability, ATP luminescence, 18 h; note: potency is the fitted concentration of half-maximal effect
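CellTiter-Glo luminescence gave cytotoxicity after 18 hours at 37 degrees C. The cells were HepG2 CAGA-GFP in 1% FBS DMEM, stimulated with 500 pg/mL TGF-beta after compound addition. %Activity was normalised to no-cell wells (complete cell-killing) and DMSO (no toxicity), and curves were fitted and classified.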
DT40 TDP1 CPT = DT40-hTDP1 cell growth loss with CPT; chicken DT40 Tdp1-/-;hTDP1 cells + 20 nM CPT, ATP luminescence, 48 h; Potency, µM (top dose mostly 46.2 µM), without a hit: top-dose activity change, negative = growth inhibition, hits mostly inhibitors; hit rate 12% among 420,000; AID 686979; note: potency is the fitted concentration of half-maximal effect; % is set by controls: 0 for no effect and ±100 for the full control effect; nearly all actives have a fitted effect of over 55% in size
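Chicken DT40 Tdp1-/- cells complemented with human TDP1, 400 cells/well, exposed to compounds plus 20 nM camptothecin for at least 48 h at 37 C; viability read as ATP content by CellTiter-Glo luminescence.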
TGFb SMAD3 inh = blocks TGF-b signaling | HepG2 CAGA-GFP TGF-b/SMAD3 reporter, GFP fluorescence, 18 h; TGF-beta stimulated, 500 pg/mL final | hit rate 1.2% among 410,000 | Potency, µM (highest dose often 46.1 µM), for inactives: top-dose activity, negative = inhibition, hits mostly inhibitors; note: potency is the fitted concentration of half-maximal effect; % is set by controls: 0 for no effect and ±100 for the full control effect; nearly all actives have a fitted effect of over 65% in size
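Per well, imaged GFP fluorescence of HEPG2 CAGA-GFP cells gives the signal; cells get compound, then TGF-beta (500 pg/mL final), 18 h at 37 degrees C; %Activity versus -TGF-beta and +DMSO controls.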
DT40 TDP1 no CPT = qHTS for Inhibitors of human tyrosyl-DNA phosphodiesterase 1 (TDP1): qHTS in cells in absence of CPT; DT40 Tdp1-/- hTDP1 cells, no CPT, ATP luminescence, 48 h; Potency, µM (doses to about 46.2 µM), for the others: at the top dose activity change, negative = growth inhibition, most hits filed as inhibitors; hit rate 15% among 420,000; note: potency is the fitted concentration of half-maximal effect; % is set by controls: 0 for no effect and ±100 for the full control effect; nearly all actives have a fitted effect of over 55% in size
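Cells were dispensed at 400 per well, compounds added by pin tool, plates incubated ≥48 hr at 37 °C, then CellTiter-Glo added for 30 min at room temperature before luminescence reading. Line: DT40 Tdp1-/- complemented with hTDP1; camptothecin omitted.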
Numbers without * were called inactive. A selection: hits, their analogues and other compounds. The true share with any hit is near 19%. Unless noted, calls come from the whole dose curve; as a rule, active = well fitted curve in the direction sought with a large enough effect; inconclusive = small, poorly fitted or top-dose-only effect, or another doubt; inactive = no such curve, though single readings can be large; an effect the other way counts as inactive or inconclusive.

Results for COC(=O)CSc1nc2ccccn2c(=O)c1C=O ?
IL-1B inflam inh: 8; S-ASM inh: 438%; HepG2 tox: -1%; DT40 TDP1 CPT: -15%; TGFb SMAD3 inh: 0%; DT40 TDP1 no CPT: 2%

What do the screens show for `CN1CCN(c2ccc(S(=O)(=O)N3CCCCC3)cc2NC(=O)COc2ccc([N+](=O)[O-])cc2)CC1`?
IL-1B inflam inh: -15; HepG2 tox: -11%; DT40 TDP1 CPT: -1%; TGFb SMAD3 inh: -2%; DT40 TDP1 no CPT: -29%

How did COc1ccc(/C=C/C(=O)Nc2nc3n(n2)C(c2ccc(F)cc2)C=C(c2ccccc2)N3)cc1 (configuration not stated) do in these assays?
HepG2 tox: -64%; DT40 TDP1 CPT: 5.2µM*; TGFb SMAD3 inh: 48%; DT40 TDP1 no CPT: 3.7µM*

Results for COc1cc2c(cc1OC)CN(C1CCC(C(C)(C)C)CC1)CC2 (configuration not stated) ?
S-ASM inh: 16%; HepG2 tox: -7%; DT40 TDP1 CPT: inconclusive; TGFb SMAD3 inh: 0%; DT40 TDP1 no CPT: 21µM*

Results for Cc1ccc(CN2CCC(c3cc(-c4ccc(Cl)cc4)n[nH]3)CC2)cc1 ?
IL-1B inflam inh: -97*; S-ASM inh: -1%; HepG2 tox: 14µM*; DT40 TDP1 CPT: 16µM*; TGFb SMAD3 inh: 16µM*; DT40 TDP1 no CPT: 15µM*

Results for COc1cc(OC)nc(/N=C/N(C)C)n1 ?
IL-1B inflam inh: 2; S-ASM inh: -1%; HepG2 tox: 11%; DT40 TDP1 CPT: -1%; TGFb SMAD3 inh: 2%; DT40 TDP1 no CPT: -3%

Results for CCCC1OC23CCCCC2C(C#N)(C(=N)O3)C1(C#N)C#N (configuration not stated) ?
IL-1B inflam inh: inconclusive; S-ASM inh: inactive; HepG2 tox: 0%; DT40 TDP1 CPT: 7.3µM*; TGFb SMAD3 inh: 16%; DT40 TDP1 no CPT: 16µM*

What do the screens show for `COc1ccc(OCC(=O)Nc2ccccc2N2CCCCC2)cc1`?
IL-1B inflam inh: 3; S-ASM inh: -2%; HepG2 tox: 0%; DT40 TDP1 CPT: 1.6µM*; TGFb SMAD3 inh: -15%; DT40 TDP1 no CPT: 1.6µM*

How did COCCNC(=O)C1(C)CCCN(Cc2ccc(C)c3ccccc23)C1 (configuration not stated) do in these assays?
IL-1B inflam inh: inconclusive; HepG2 tox: -35%; DT40 TDP1 CPT: 21µM*; TGFb SMAD3 inh: -29%; DT40 TDP1 no CPT: 16µM*

What do the screens show for `Cc1cc(C)cc(NC(=O)c2cnn(-c3ccccc3)c2C2CCNCC2)c1`?
IL-1B inflam inh: -26; S-ASM inh: 0%; HepG2 tox: -23%; DT40 TDP1 CPT: inconclusive; TGFb SMAD3 inh: -21%; DT40 TDP1 no CPT: 16µM*

What do the screens show for `O=C(Cn1cc(S(=O)(=O)c2ccccc2)c(=O)c2cc3c(cc21)OCO3)Nc1ccccc1`?
HepG2 tox: -8%; DT40 TDP1 CPT: -10%; TGFb SMAD3 inh: -5%; DT40 TDP1 no CPT: -13%

Results for CCc1ccc(NC(=O)C2CCCN(S(=O)(=O)c3cccc4nonc34)C2)cc1 (configuration not stated) ?
HepG2 tox: 2%; DT40 TDP1 CPT: -10%; TGFb SMAD3 inh: -2%; DT40 TDP1 no CPT: -30%

How did CCN(CC(=O)NCc1cccs1)C(=O)c1ccc(-c2cccc(C(F)(F)F)c2)o1 do in these assays?
IL-1B inflam inh: -80*; S-ASM inh: -4%; HepG2 tox: -3%; DT40 TDP1 CPT: inconclusive; TGFb SMAD3 inh: -3%; DT40 TDP1 no CPT: inconclusive

What do the screens show for `CCc1ccccc1NC(=O)C1CCN(C2=NS(=O)(=O)C(c3ccc(C)c(C)c3)=C2C)CC1`?
HepG2 tox: -30%; DT40 TDP1 CPT: inconclusive; TGFb SMAD3 inh: -26%; DT40 TDP1 no CPT: inconclusive

Results for COc1cccc(/C=N/NC(=O)C(=O)Nc2ccccc2OC(F)(F)C(F)F)c1O ?
IL-1B inflam inh: 38; S-ASM inh: -25%; HepG2 tox: -2%; DT40 TDP1 CPT: 3.3µM*; TGFb SMAD3 inh: -10%; DT40 TDP1 no CPT: 3.3µM*

Results for CCN(CC(=O)Nc1c(F)cccc1F)C(=O)CN1C(=O)C2CCCCC2C1=O (configuration not stated) ?
IL-1B inflam inh: 17; S-ASM inh: 3%; HepG2 tox: 5%; DT40 TDP1 CPT: 6%; TGFb SMAD3 inh: -2%; DT40 TDP1 no CPT: 12%
